{"source": "PubChem BioAssay (NCI)", "note": "About 83,000 compounds went through this panel and 20% of them were active in at least one assay; those are over-represented in the sample as a whole.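 Testing used 96-well plates and a 48-hour single-concentration exposure. Example: -40 means 40% of the starting cells died.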 Active and inactive are the calls of the source.", "data": [{"tested_on": "CAKI-1 renal", "test": "NCI-60 one-dose screen, 48 h (100 = growth as untreated, 0 = no growth, -100 = all killed)", "conditions": "10 µM unless noted", "protocol": "Growth inhibition of the CAKI-1 human tumor cell line is measured as a screen for anti-cancer activity. Cells are grown in 96 well plates and exposed to the test compound for 48 hours. Compounds are tested at a single concentration, which is 10^-5 M for most compounds. The reported endpoint is percent growth (GI% or GIPRCNT), where numbers from 0 - 100% represent growth inhibition, and numbers from -100% - 0 represent cell death. For example, a value of 40 represents 60% growth inhibition. A value of 0 means no net growth occurred over the course of the experiment. A value of -40 indicates 40% of cells at the beginning of the experiment died by the end of the experiment. A value of -100 means all cells are dead at the end of the experiment.\nNCI-60 Human Tumor Cell Lines Screen was performed using the standard one-dose NCI protocol, which is described in more detail at https://dtp.cancer.gov/discovery_development/nci-60/default.htm.\nCompounds with GIPRCNT values below 10 were considered active. Activity score was based on GIPRCNT using the following formula: […]\nScore is 0 for GIPRCNT values of 100 or above, 50 for GIPRCNT values of 0, and 100 for GIPRCNT values of -100.", "values": [{"smiles": "COc1ccc2nc3ccccc3c(NCCNCCO)c2c1", "growth": "6.25% (active)"}, {"smiles": "COc1ccc(-c2ccc(NNC(=O)c3ccc(F)cc3)nn2)cc1OC", "growth": "17.3% (inactive)"}, {"smiles": "CCC(Br)(CC)C(=O)c1ccc(OCC(=O)O)c(Cl)c1Cl", "growth": "83.8% (inactive)"}, {"smiles": "COc1cc(C)cc2oc3oc(=O)c(C(=O)c4cc5cc(Br)ccc5o4)cc3c(=O)c12", "growth": "91.8% (inactive)"}, {"smiles": "CC(C)CCSc1nc(N)nc2nc[nH]c12", "growth": "108% (inactive)"}, {"smiles": "C=CCc1nc2ccccc2s1", "growth": "98.3% (inactive)"}, {"smiles": "Cn1cc(-c2noc(-c3cn(C)c4ncc(F)cc34)n2)c2cc(Cl)ccc21", "growth": "43.2% (inactive)"}, {"smiles": "CCn1cc(-c2[nH]c(=S)ncc2-c2ccc(Cl)cc2)c(-c2ccc(Br)cc2)n1", "growth": "98.5% (inactive)"}, {"smiles": "COc1ccc(-c2cc(-c3ccccc3)nc(NCCNc3ccnc4cc(Cl)ccc34)n2)cc1", "growth": "-86.5% (active)"}, {"smiles": "C=C(C)[C@@H]1CC[C@]2(C)[C@H](CC=C3[C@@H]4[C@@H](C)[C@H](C)CC[C@]4(C(N)=O)CC[C@]32C)[C@@]1(C)CCC#N", "growth": "6.4% [100 µM] (active)"}, {"smiles": "CCCCCCCCCCCCCC[n+]1cccc(C(N)=O)c1", "growth": "15.5% (inactive)"}, {"smiles": "O=C(O)c1cccc(CN2CCN(c3cc4c(cc3F)c(=O)c(C(=O)O)cn4C3CC3)CC2)c1O", "growth": "88.7% (inactive)"}, {"smiles": "O=c1[nH]c2cc(Cl)c(Cl)cc2n2cc3ncccc3c12", "growth": "59.9% (inactive)"}, {"smiles": "CCOc1ccc2sc(NS(=O)(=O)c3ccc(N)cc3)nc2c1", "growth": "89.4% (inactive)"}, {"smiles": "O=C(CCN1CCCCC1)c1ccc(Cl)cc1", "growth": "95.2% (inactive)"}, {"smiles": "COc1ccc(NC(=S)NNc2ccc(-c3ccc(OC)c(OC)c3)nn2)cc1", "growth": "77% (inactive)"}, {"smiles": "COc1ccc(/C=C/C=C\\C(=O)c2ccc(-n3ccnc3)cc2)cc1", "growth": "90.9% (inactive)"}, {"smiles": "CC(C)=CC/C=C(/C)[C@H]1CC[C@]2(C)[C@@H]1CC[C@@H]1[C@@]3(C)CC/C(=N/O)C(C)(C)[C@@H]3CC[C@]12C", "growth": "57.4% [100 µM] (inactive)"}, {"smiles": "Cc1ccc(S(=O)(=O)N/N=C2\\CC3CCC2(C)C3(C)C)cc1", "note": "(stereo not given)", "growth": "78.5% (inactive)"}, {"smiles": "O=C(O)c1cc([N+](=O)[O-])ccc1Br", "growth": "97.6% (inactive)"}, {"smiles": "CCOC(=O)CCC[P+](c1ccccc1)(c1ccccc1)c1ccccc1", "growth": "101% (inactive)"}, {"smiles": "COc1ncnc2c(-c3ccccc3)cn(COCc3ccccc3)c12", "growth": "64.3% (inactive)"}, {"smiles": "Cc1cccc(C[C@H](NC(=O)Nc2ccc(Cl)cc2F)C(=O)N[C@@H]2C(=O)N3C[C@H](O)C[C@H]3C(=O)N3CCN(C)C[C@H]3C(=O)N[C@@H](C)C(=O)N3C[C@H](C)C[C@H]3C(=O)O[C@H]2C)c1", "growth": "59.1% (inactive)"}, {"smiles": "CC(C)C1=NOC(=O)C1=Cc1cn(-c2ccccc2)nc1-c1ccccc1", "growth": "57.7% (inactive)"}, {"smiles": "CCCCCC1CCCCN1C(=O)OCCCC", "note": "(stereo not given)", "growth": "79.7% (inactive)"}, {"smiles": "c1nc(N2CCOCC2)c2[nH]ccc2n1", "growth": "103% (inactive)"}, {"smiles": "CN(C)c1ccc(N=Nc2ccc3ccccc3c2)cc1", "growth": "91.4% (inactive)"}, {"smiles": "CCCc1cc2cc(-n3nc(C)c4c3CC(C)(C)CC4=O)cc(NC3CCSCC3)c2c(=O)[nH]1", "growth": "68.8% (inactive)"}, {"smiles": "Cn1ncc2c(Nc3ccc(O)cc3)nc(Cl)nc21", "growth": "92.9% (inactive)"}, {"smiles": "C#C[C@]1(O)CC[C@H]2[C@@H]3CC=C4c5nc(N)sc5CC[C@]4(C)[C@H]3CC[C@@]21C", "growth": "54.9% (inactive)"}, {"smiles": "NC1=NC(=O)NC1(c1ccccc1)c1ccccc1", "growth": "94.6% (inactive)"}, {"smiles": "O=C(Nc1cccc(C2=NCCN2)c1)c1cccc(C(=O)Nc2cccc(C3=NCCN3)c2)c1", "growth": "92.6% (inactive)"}, {"smiles": "Clc1ccccc1/C=N\\Nc1ccccn1", "growth": "80.2% (inactive)"}, {"smiles": "COc1ccc2c(c1)C(C)Cc1c(Cl)ncnc1N2C", "note": "(stereo not given)", "growth": "2.36% (active)"}, {"smiles": "CCCCCn1c(C)cc(/C=C\\c2ccc3cc(C)ccc3[n+]2C)c1C", "growth": "-80.3% (active)"}, {"smiles": "Cn1cc(-c2noc(-c3cn(C)c4ncc(F)cc34)n2)c2ccccc21", "growth": "47.1% (inactive)"}, {"smiles": "C[C@H]1[C@H](C)CC[C@]2(C(=O)O)CC[C@]3(C)C(=CC[C@@H]4[C@@]5(C)C/C(=C/c6ccco6)C(=O)C(C)(C)[C@@H]5CC[C@]43C)[C@H]12", "growth": "-74.6% [100 µM] (active)"}, {"smiles": "CC(C)[C@H]1COC(=O)N1[C@@H]1C(=O)N([C@@H](CCC(=O)N2CCN(C3CCCC3)CC2)C(=O)N[C@@H]2CCCc3ccccc32)[C@@H]1/C=C/c1cccc(Cl)c1", "growth": "59.3% (inactive)"}, {"smiles": "Nc1ccc(NC(=O)c2ccccc2)c2c1C(=O)c1ccccc1C2=O", "growth": "96.7% (inactive)"}, {"smiles": "O=C(NNc1ccc(-c2ccccc2)nn1)c1ccc(F)cc1", "growth": "61.8% (inactive)"}]}]}
